Experimental data as given in PubChem BioAssay AID1159580 (chemical genetic matrix, 2015).
“And” between values parts separate entries of the source, which are not always exact repeats. Equal values may be shown once. The campaign covered roughly 5,500 compounds. About 2,000 (36%) were called active. Inconclusive results (about 18%) are left out. Cut-off read from the data, not from the text of the source: active = normalized growth mostly below about 0.91 (no sharp cut-off); inconclusive = no clear call, values can overlap the other calls; inactive = mostly above about 0.92. The list shows a part of the results.

Assay: chemical genetic growth profiling, strain panel (AID 1159580);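 note: tested at 20 µM; growth read once vehicle control cultures reached saturation at 30 °C; 1 = growth at the plate median or of vehicle wells; lower values mean less growth of the strain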
Settings: S. cerevisiae deletion strains, growth OD

Measured: normalized growth

CC12CCC3C(CC3(C)C)C(C)(CCC1=O)O2 (stereo unspecified)
inactive: locus YAL021C, strain ccr4, active compounds read low 1.04 | locus YAL026C, strain drs2, active compounds read low 1.01 | locus YAL030W, strain snc1, active compounds read low 0.994 | locus YBL061C, strain skt5, active compounds read low 0.99 | locus YBR009C, strain hhf1, active compounds read low 1.01 | locus YBR021W, strain FUR4, active compounds read low 1.01 | locus YBR023C, strain chs3, active compounds read low 0.996 | locus YBR171W, strain sec66, active compounds read low 0.985 | locus YBR229C, strain ROT2, active compounds read low 1.01 | locus YBR231C, strain swc5, active compounds read low 0.983 | locus YBR279W, strain paf1, active compounds read low 1.02 | locus YCL011C, strain gbp2, active compounds read low 1.01 | locus YCL016C, strain dcc1, active compounds read low 1.01 | locus YCL029C, strain bik1, active compounds read low 1.03 | locus YCL061C, strain MRC1, active compounds read low 1.01 | locus YCL069W, strain vba3, active compounds read low 1 | locus YCR088W, strain abp1, active compounds read low 0.981 | locus YDL005C, strain med2, active compounds read low 0.972 | locus YDL035C, strain GPR1, active compounds read low 1.01 | locus YDL040C, strain nat1, active compounds read low 0.99 | locus YDL074C, strain BRE1, active compounds read low 1.07 | locus YDL101C, strain DUN1, active compounds read low 1.02 | locus YDL185W, strain tfp1, active compounds read low 1.02 | locus YDL192W, strain arf1, active compounds read low 1.01 | locus YDR001C, strain nth1, active compounds read low 0.986 | locus YDR069C, strain doa4, active compounds read low 1.01 | locus YDR101C, strain arx1, active compounds read low 0.983 | locus YDR137W, strain rgp1, active compounds read low 0.977 | locus YDR159W, strain sac3, active compounds read low 0.982 | locus YDR162C, strain NBP2, active compounds read low 1.03 | locus YDR195W, strain ref2 0.934 | locus YDR297W, strain sur2, active compounds read low 1.01 | locus YDR318W, strain mcm21, active compounds read low 1.03 | locus YDR334W, strain swr1, active compounds read low 1 | locus YDR335W, strain msn5, active compounds read low 1 | locus YDR388W, active compounds read low 1.01 | locus YDR392W, strain spt3, active compounds read low 0.939 | locus YDR502C, strain sam2, active compounds read low 1.04 | locus YEL003W, strain gim4, active compounds read low 0.995 | locus YEL037C, strain rad23, active compounds read low 1.01 | locus YEL061C, strain CIN8 (second series), active compounds read low 0.992 | locus YEL061C, strain CIN8, active compounds read low 1.01 | locus YER015W, strain faa2, active compounds read low 1 | locus YER016W, strain bim1, active compounds read low 0.988 | locus YER110C, active compounds read low 1.02 | locus YER111C, strain swi4, active compounds read low 0.987 | locus YER155C, strain BEM2 (second series), active compounds read low 0.967 | locus YER155C, strain BEM2, active compounds read low 1.01 | locus YER167W, strain BCK2, active compounds read low 1 | locus YFR010W, strain ubp6, active compounds read low 1.01 | locus YGL078C, strain dbp3, active compounds read low 1.01 | locus YGL086W, strain mad1, active compounds read low 1.01 | locus YGL167C, strain pmr1, active compounds read low 0.99 | locus YGL173C, strain kem1, active compounds read low 0.999 | locus YGL227W, strain vid30, active compounds read low 0.989 | locus YGL240W, strain doc1, active compounds read low 0.943 | locus YGL248W, strain PDE1, active compounds read low 1.05 | locus YGL253W, strain hxk2, active compounds read low 1.02 | locus YGR078C, strain PAC10, active compounds read low 1.04 | locus YGR135W, strain pre9, active compounds read low 1.05 | locus YGR252W, strain gcn5, active compounds read low 1.07 | locus YHR013C, strain ard1, active compounds read low 1.01 | locus YHR027C, strain rpn1, active compounds read low 0.988 | locus YHR030C, strain SLT2, active compounds read low 1.01 and 1.05 | locus YHR079C, strain IRE1 (second series), active compounds read low 1.02 | locus YHR079C, strain IRE1, active compounds read low 1.03 | locus YHR094C, strain hxt1, active compounds read low 1.01 | locus YHR129C, strain ARP1, active compounds read low 1.01 | locus YHR142W, strain chs7, active compounds read low 1 | locus YHR200W, strain rpn10, active compounds read low 1.02 | locus YIL066C, strain RNR3, active compounds read low 1.01 | locus YIL073C, strain SPO22, active compounds read low 1.08 | locus YIL125W, strain kgd1, active compounds read low 1 | locus YIR030C, strain dcg1, active compounds read low 1.02 | locus YJL092W, strain hpr5, active compounds read low 0.997 | locus YJL095W, strain BCK1 (second series), active compounds read low 1.01 | locus YJL095W, strain BCK1, active compounds read low 1.06 and 1.04 | locus YJL115W, strain asf1, active compounds read low 0.976 | locus YJL129C, strain trk1, active compounds read low 0.991 | locus YJL134W, strain LCB3, active compounds read low 1.02 | locus YJL154C, strain vps35, active compounds read low 0.991 | locus YJL164C, strain tpk1, active compounds read low 1.04 | locus YJL166W, strain qcr8, active compounds read low 0.984 | locus YJL168C, strain set2, active compounds read low 1.01 | locus YJL187C, strain SWE1 (second series), active compounds read low 1.04 | locus YJL187C, strain SWE1, active compounds read low 1
